Consider 23 compounds from PubChem BioAssay (NCATS).

Records with an inconclusive call do not appear. Where a call stands in place of a potency, no number is given. Active and inactive are the calls of the source. The call rests on the fitted dose curve; in most records, active means well fitted inhibition curve with a large enough effect; inconclusive means small, poorly fitted or top-dose-only effect; inactive means no such curve, though single readings can be large or run the other way.

This experiment addresses Retinaldehyde dehydrogenase 3 (Homo sapiens) (UniProt P47895). Kind of experiment: qHTS for Inhibitors of the Aldehyde Dehydrogenase Family (ALDH1A3) Primary screen (AID 2061315). As to conditions: ALDH inhibition qHTS; series mostly up to 56 µM.
In the case of `COc1cc(Br)c(Nc2nc(-c3c(C)nc4ncccn34)cs2)c(Br)c1`, the Potency entry was “inactive”. Under `O=c1[nH]c2ccccc2n1CCN1CCN(c2cccc(C(F)(F)F)c2)CC1` stands “inactive”.

Regarding `CC1(C)CC(NC(=O)C(=O)Nc2ccc(Br)cc2)CC(C)(C)N1`, the Potency entry was “inactive”. `C[C@]12CC[C@@H]3c4ccc(OC(=O)c5ccccc5)cc4CC[C@H]3[C@@H]1CC[C@@H]2O`: the Potency result is “inactive”. As for `Cc1ccccc1NC(=O)Nc1ccc(CN2C(=O)N([C@@H](CC(C)C)C(=O)N[C@@H](CC(=O)O)c3ccccc3)C(=O)C2(C)C)cc1`, the Potency entry is “inactive”. Under `Cc1[nH]cnc1C1CCN(c2nc3cccc4c3n2CCC4=O)CC1` stands “inactive”; under `Cc1ccc2[nH]c(=O)c(C3=NN(C(=O)CCC(=O)O)C(c4ccc(Br)cc4)C3)c(-c3ccccc3)c2c1` (stereo not drawn), “inactive”.

With `COc1cccc(OC)c1-c1nc(C(=O)N[C@@H](CC(C)C)C(=O)O)cn1-c1ccnc2cc(Cl)ccc12`, the Potency entry is “inactive”. As for `Cc1ccnc(NC(=O)C(C)c2cccc(C(=O)c3ccccc3)c2)c1` (stereo not drawn), the Potency result was “inactive”.

On to `CCCn1c(=O)c2[nH]c(-c3ccc(OCC(=O)O)cc3)nc2n(CCC)c1=O`, for which the Potency entry was “inactive”.

Turning to `O=C(O)c1ccc(S(=O)(=O)N(Cc2ccc(OC(F)(F)F)cc2)c2ncc(C(F)(F)F)cc2Cl)cc1`, the Potency entry was “inactive”.

For `CCOC(=O)[C@H](CCc1ccccc1)CC1(C(=O)N[C@H]2CCc3ccccc3N(CC(=O)O)C2=O)CCCC1`, the Potency result is “inactive”. Regarding `CCC1C(=O)N(C)c2cnc(Nc3ccc(C(=O)NC4CCC(N5CCN(CC6CC6)CC5)CC4)cc3OC)nc2N1C(C)C` (stereo not drawn), the Potency result is “inactive”. As for `O=C(CCc1nnc2n(Cc3ccc(Cl)cc3)c(=O)c3ccccc3n12)NCCC1=CCCCC1`, the Potency entry is “inactive”. For `CC1(C)CC(=O)N(CCCCN2CCN(c3ncccn3)CC2)C(=O)C1`, the Potency result was “inactive”. For `O=C(O)c1cccc(S(=O)(=O)N2CCc3ccccc3C2)c1`, the Potency result was “inactive”. As for `CNS(=O)(=O)CC1CCC(N(C)c2ncnc3[nH]ccc23)CC1` (stereo not drawn), the Potency result was “inactive”. For the compound `COc1cc2ncnc(Oc3ccc(CC(=O)Nc4cnn(C(C)C)c4)cc3)c2cc1OC`, the Potency result was “inactive”.

Take `c1cc(OCCCN2CCCCC2)ccc1CN1CCCCC1`: the Potency result was “inactive”. Take `CNc1ccc([N+](=O)[O-])c(Nc2ccc3[nH]ncc3c2)n1`: the Potency entry is “inactive”. Under `C=CC(C)(O)CC[C@@H]1[C@@]2(C)CCCC(C)(C)C2CC[C@@]1(C)O` (stereo partly drawn) stands “inactive”; under `COC1CCN(c2cccc(-c3cc(NC(C)=O)nc(-n4nc(C)cc4C)n3)n2)CC1`, “inactive”; under `CC(C)(F)CC(NC(c1ccc(-c2ccc(S(C)(=O)=O)cc2)cc1)C(F)(F)F)C(=O)NC1(C#N)CC1` (stereo not drawn), “inactive”.
